In PubChem BioAssay (NCATS) one finds Potency, max response and outcome data, which are given here for five molecules.

Assay in all cases: Cytotoxic Profiling of Annotated Libraries Using Quantitative High-Throughput Screening (AID 1296008); further: nearly all actives have a fitted effect of over 60% in size
Details in all cases: Five cell lines viability, CellTiter-Glo ATP luminescence, 48-72 h; max response: hits give low values

The test system of one experiment is HEK293. An outline of the steps:
(§1)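 Compounds were pin-transferred onto cells and incubated 48 or 72 hr at 37 degree Celsius, 95% humidity. CellTiter-Glo was added, plates sat 10 min at room temperature, then ATP-coupled luminescence was imaged as the viability read-out.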

Another experiment deals with HaCat. An outline of the steps: as §1
For another experiment, the system named is KB-3-1. An outline of the steps: as §1
The next experiment has as its system NIH3T3. An outline of the steps: as §1

Structures are written as SMILES. Results filed as inconclusive are left out. The source made the active and inactive calls. The call rests on the fitted dose curve; in most records, active means well fitted inhibition curve with a large enough effect; inconclusive means small, poorly fitted or top-dose-only effect; inactive means flat fitted curve, though single readings scatter.
On the % scale 0 is the no-effect control and ±100 the full control effect; potency means the concentration at half of the fitted maximal effect.

For the molecule `O=C(c1cn(Cc2cncn2Cc2ccc(Br)cc2)cc1-c1cccc2ccccc12)N1CCOCC1`, the Potency in the experiment on HEK293 is 0.58 µM (active); with HaCat it was 5.8 µM (active); with KB-3-1, 11.6 µM (active); with NIH3T3, 7.31 µM (active).
Turning to `CC(=O)N[C@H]1[C@H](O[C@H]2CC[C@@]3(C)C(CC[C@]4(C)C3CC=C3C5CC(C)(C)CC[C@]5(C(=O)O)[C@H](O)C[C@]34C)C2(C)C)O[C@H](CO[C@@H]2OC[C@H](O)[C@H](O)[C@H]2O[C@@H]2OC[C@@H](O)[C@H](O)[C@H]2O)[C@@H](O)[C@@H]1O` (stereo not given in full), the max response with HEK293 is -1.2% (inactive); with HaCat it was -6.42% (inactive); in the experiment on KB-3-1, 4.32% (inactive); in the experiment on NIH3T3 it was -13.2% (inactive).
For the molecule `C[C@@H]1O[C@@H](O[C@H]2[C@H](OC(=O)[C@]34CCC(C)(C)C[C@H]3C3=CCC5[C@@]6(C)C[C@H](O)[C@H](O[C@@H]7O[C@H](CO)[C@@H](O)[C@H](O)[C@H]7O)[C@@](C)(CO)C6[C@H](O)C[C@@]5(C)[C@]3(C)CC4)OC[C@H](O)[C@@H]2O)[C@H](O)[C@H](O)[C@H]1O[C@@H]1OC[C@@H](O)[C@H](O[C@@H]2OC[C@](O)(CO)[C@H]2O)[C@H]1O` (stereo not given in full), the max response in the experiment on HEK293 was -1.81% (inactive); in the experiment with HaCat, -1.17% (inactive); in the experiment on KB-3-1 it was 3.08% (inactive). Also, in the experiment on NIH3T3, the molecule was classed as inactive.
On to `COc1c2cc(c(O)c1OC)-c1cc(ccc1O)CCC(O)CCCC2` (stereo not given), for which the values for the max response in the experiment with HEK293 and in the experiment with NIH3T3 were 1.1% (inactive) and -1.69% (inactive), respectively. The molecule was called inactive in the experiment with HaCat and with KB-3-1.
For the molecule `CCOc1cc(CC(=O)NC(CC(C)C)c2ccccc2N2CCCCC2)ccc1C(=O)O` (stereo not given), the max response in the experiment with HEK293 is -4.19% (inactive); in the experiment with HaCat, 3.59% (inactive); with KB-3-1 it was -3.75% (inactive). Besides, the outcome with NIH3T3 was inactive.
